Measured values reported in the supplement of paper PMC3545927.
The list shows a part of the results. The hit rate among all sequences tested is not known here.

Target: furin, P09958
Experiment: furin cleavage Z-score vs untreated control; higher = more cleavage, active = 3.5 or more, inactive = 1 or less, 8 variable residues between constant flanks
Procedure, shortened: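 The cleavage Z-score is the log read count relative to furin-free reactions, lowess-adjusted and scaled by median absolute deviation. Counts came from sequencing DNA released from bead-bound 8-mer peptide–cDNA fusions after digestion with purified furin for 7.5, 15 or 30 min.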
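Further: purified furin at 1:10 enzyme:substrate in 50 mM HEPES pH 7.5.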

Chain of furin, P09958 (P09958 whole entry): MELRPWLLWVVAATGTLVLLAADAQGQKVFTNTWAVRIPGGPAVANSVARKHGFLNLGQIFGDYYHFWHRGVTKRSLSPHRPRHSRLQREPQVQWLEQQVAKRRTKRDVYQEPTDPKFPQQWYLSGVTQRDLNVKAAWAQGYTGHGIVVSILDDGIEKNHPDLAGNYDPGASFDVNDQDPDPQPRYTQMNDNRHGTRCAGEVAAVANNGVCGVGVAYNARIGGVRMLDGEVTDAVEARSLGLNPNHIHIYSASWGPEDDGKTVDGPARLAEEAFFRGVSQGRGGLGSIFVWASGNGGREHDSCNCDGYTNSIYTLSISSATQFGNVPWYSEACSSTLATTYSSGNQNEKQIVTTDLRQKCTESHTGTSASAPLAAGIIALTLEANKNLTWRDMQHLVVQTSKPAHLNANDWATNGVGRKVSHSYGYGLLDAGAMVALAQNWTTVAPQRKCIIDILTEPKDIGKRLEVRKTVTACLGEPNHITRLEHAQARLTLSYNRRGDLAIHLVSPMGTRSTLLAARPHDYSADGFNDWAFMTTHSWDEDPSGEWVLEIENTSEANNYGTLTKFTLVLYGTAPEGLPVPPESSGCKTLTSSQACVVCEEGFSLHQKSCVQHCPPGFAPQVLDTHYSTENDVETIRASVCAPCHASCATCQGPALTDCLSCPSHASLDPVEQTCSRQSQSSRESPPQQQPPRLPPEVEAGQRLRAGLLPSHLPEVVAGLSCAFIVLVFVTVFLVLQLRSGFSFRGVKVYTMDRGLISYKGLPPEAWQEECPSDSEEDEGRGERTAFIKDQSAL

Sequence | furin cleavage Z-score (7.5 min) | furin cleavage Z-score (15 min) | furin cleavage Z-score (30 min)
CARCARSSFTAGNASASA [FS-2895] | -1.39 (inactive) | -0.507 (inactive) | -0.615 (inactive)
CAVPAKSVCGAGNASASA [HC409] | -1.6 (inactive) | 0.783 (inactive) | -0.986 (inactive)
CALHCPTDCFAGNASASA [HC450] | 0.987 (inactive) | -0.346 (inactive) | 0.0192 (inactive)
CAHSYSPGEIAGNASASA [HC1608] | -0.391 (inactive) | -1.22 (inactive) | -0.845 (inactive)
CAYHHKFNSSAGNASASA [HC382] | -0.863 (inactive) | -0.739 (inactive) | -0.583 (inactive)
CAGPGREDRFAGNASASA [FS-1590] | 0.0501 (inactive) | -0.782 (inactive) | 0.43 (inactive)
CAARNRQKRFAGNASASA [FS-1308] | 9.16 (active) | 10.4 (active) | 8.81 (active)
CATVGRVKRFAGNASASA [FS-306] | 9.9 (active) | 9.6 (active) | 9.08 (active)
CAARPRWIWFAGNASASA [HC1654] | 0.126 (inactive) | 1.51 | 1.36
CAVCARAQAPAGNASASA [HC957] | -0.611 (inactive) | -0.626 (inactive) | 0.901 (inactive)
CAPIDTTIMAAGNASASA [HC1437] | -1.63 (inactive) | 0.33 (inactive) | -1.75 (inactive)
CAMVECSQHLAGNASASA [HC1690] | 1.97 | 0.64 (inactive) | 0.696 (inactive)
